# Screens: PubChem BioAssay, National Center for Advancing Translational Sciences (NCATS)
# A selection: hits, their analogues and other compounds. The true share with any hit is near 12%.
# HP1b chromo inh = blocks HP1-beta chromodomain binding to methylated histone tails; 390,000 tested, 0.56% active; AID 540317; Potency, µM (doses to about 114 µM), hits mostly inhibitors; AlphaScreen HP1-beta / biotin-H3K9me3 peptide binding; P83916; also: nearly all actives have a fitted effect of over 70% in size
#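 Compound inhibition of the preformed complex between 50 nM HP1-beta and 50 nM biotinylated H3K9me3 peptide was read by AlphaScreen. Buffer was PBS pH 7.4 with 0.01% Tween-20. Incubations ran 30 min at room temperature, with 10 ug/mL donor/acceptor beads.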
# BAZ2B block = inhibitors of human BAZ2B bromodomain; AlphaScreen BAZ2B-H3K14Ac peptide displacement; AID 504333; Q9UIF8; Potency, µM (top dose mostly 114 µM), actives largely listed as inhibitors; 360,000 tested, 4.4% active; also: nearly all actives have a fitted effect of over 60% in size
#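 Multi-concentration screen (max 110 uM) measuring displacement of acetylated histone H3 peptide from BAZ2B by AlphaScreen, using 50 nM protein, 50 nM peptide and 10 ug/mL streptavidin donor plus Ni-chelate acceptor beads.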
# G9a block = G9a (human) methyltransferase inhibition | Q96KQ7 | G9a H3K9 monomethylation, AlphaScreen, 2 h | Potency, µM (series often up to 102 µM), usual class: inhibitors | 350,000 tested, 8.8% active | AID 504332; also: nearly all actives have a fitted effect of over 75% in size
#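 AlphaScreen read-out: biotin-H3K9 peptide (500 nM) methylation by 20 nM enzyme with 20 uM SAM, 2 h at room temperature after 15 min compound preincubation; anti-monomethyl H3K9 antibody plus donor/acceptor beads, 10 min dark.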
# JMJD2A Tudor inh = inhibitors of human JMJD2A Tudor domain; O75164; AlphaScreen JMJD2A-Tudor / H3K4me3 peptide binding; Potency, µM (doses to about 114 µM), most hits filed as inhibitors; 390,000 tested, 4.4% active; AID 504339; also: nearly all actives have a fitted effect of over 50% in size
# Sfp inh = Sfp phosphopantetheinyl transferase inhibition; AID 1490; Biochemical Sfp PPTase activity, qHTS; Potency, µM, usual class: inhibitors; 310,000 tested, 3.5% active; Q9F4F7;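 also: the enzyme is Sfp with the accession as filed and its product quenches rhodamine fluorescence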
#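 Reaction rates are the 30-min fluorescence difference (ex 525, em 598 nm) in wells containing 15 nM Sfp, 5 uM rhodamine-CoA and 12.5 uM BHQ-2-YbbR at pH 7.6 with 10 mM MgCl2.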
# Hits are given with their value; . = inactive; ? = inconclusive; / = no result given; ! = not active in a repeat; [ ] = dose if it differs, or a comment. Calls follow the shape of the dose curve; as a rule, active = well fitted curve in the direction sought with a large enough effect; inconclusive = small, poorly fitted or top-dose-only effect, or another doubt; inactive = no such curve, though single readings can be large; an effect the other way counts as inactive or inconclusive.
SMILES,HP1b chromo inh,BAZ2B block,G9a block,JMJD2A Tudor inh,Sfp inh
COCCN=c1scc(-c2cc(OC)c(OC)c(OC)c2)n1/N=C/c1c(C)[nH]c2ccccc12,?,11µM,?,20µM,.
CCOC(=O)c1cc(-c2ccccc2)n(CCC(=O)O)c1C,.,.,.[12.7 µM],.,.
COC1=CC(=O)C(O)=C/C1=C\C=C\c1ccccc1,/,/,/,/,11µM
COc1cc2ncnc(NCc3cccc(F)c3F)c2cc1OC,.,.,45µM,.,.
Cn1cnnc1SCc1ccc(C#N)cc1,.,.,.,.,.
CCC(OC(=O)c1cccs1)C(=O)NCc1ccc2c(c1)OCO2 (stereo not drawn),.,.,.[12.7 µM],100µM,.
O=C(Nc1ccc(Nc2ccncc2)cc1)c1ccc(Nc2ccnc3ccc([N+](=O)[O-])cc23)cc1,.,.,/,100µM,.
COc1ccc(C2=NN(C(=O)c3cccs3)C(c3ccc(OC)cc3)C2)cc1 (stereo not drawn),.,.,.,.,?
CN(Cc1ccccc1)C(=O)CC(c1ccccc1)c1cc(Cl)ccc1O (stereo not drawn),.,.,.,.,.
CCn1c(=O)c2c3c(sc2n(C)c1=O)CCC3,.,.,.,.,.
Cc1ncc([N+](=O)[O-])n1Cc1cccc2ccccc12,.,.,.,.,.
CCc1cccc(OCCn2ccnc2)c1,?,50µM,8.9µM,11µM,.
CC(C)(C)C1c2[nH]c3ccccc3c2CCN1CCCn1cccn1 (stereo not drawn),.,.,.,.,.
CN(C)c1ccc(C(=O)N/N=C/c2ccccn2)cc1,.,.,7.9µM,.,?
CC(Sc1n[nH]c(-c2ccccc2)n1)C(=O)c1c(N)n(C)c(=O)n(C)c1=O (stereo not drawn),.,.,50µM,.,/
CCC(C)NC(=O)C(NS(=O)(=O)c1ccc2c(c1)c(=O)n(C)c(=O)n2C)c1ccccc1 (stereo not drawn),.,.,.,.,.
CC(=O)NCCN=C(C)c1sc2ccccc2c1O,.,.,18µM,.,.
Cc1ccc2c(c1)CC1(CN2C)C(=O)OC2(CCCCC2)OC1=O,.,.,50.1µM,.,.
COc1ccc(OCC(=O)N2CCN(c3cccc(Cl)c3)CC2)cc1,.,.,.,.,.
CC1(C)CC2CC(C)(CN2c2ncnc3ccccc23)C1 (stereo not drawn),.,.,.,.,.
CC(C(=O)Nc1ccc(N(C)C)cc1)N1C(=O)c2ccccc2S1(=O)=O (stereo not drawn),?,?,14µM,45µM,/
Cn1c(COc2ccc(Cl)cc2)nnc1SCC(=O)NC1CC1,.,.,?,.,/
CCN(c1ccccc1)S(=O)(=O)c1ccc2[nH]cc(C(=O)NCc3ccc(C)cc3)c(=O)c2c1,.,.,.,56µM,/
Cc1cc(CNC(=S)Nc2ccc(S(=O)(=O)Nc3ncccn3)cc2)nn1C,.,.,/,.,.
Cc1nn(S(=O)(=O)c2ccc(Cl)cc2)c(C)c1S(=O)(=O)N1CCOCC1,.,.,?,?,.
SMILES,HP1b chromo inh,BAZ2B block,G9a block,JMJD2A Tudor inh,Sfp inh
COc1ccc(NC(=O)CSc2nnc(Cc3cccn3C)n2-c2ccc(F)cc2)cc1,.,?,71µM,.,.
CCN(c1ccccc1)S(=O)(=O)c1ccc(OC)c(NC(=O)Cc2ccc(F)cc2)c1,.,.,.[12.7 µM],.,/
CC(=O)c1cccc(NC(=O)CCOc2ccccc2)c1,.,.,.[12.7 µM],.,.
Cc1cccc(C(=O)n2cnnc2N)c1,.,.,22µM,.,.
O=C1CS/C(=N\C(=O)N2c3ccccc3Sc3ccccc32)N1,.,?,5.6µM,?,.
Brc1ccccc1CN1CCN(Cc2c[nH]c3ccccc23)CC1,39.8µM,/,/,0.794µM,/
O=C(NCCC(=O)N1CCN(S(=O)(=O)c2ccc(Cl)cc2)CC1)Nc1ccccc1,.,.,50µM,.,/
CN(CCC#N)CC(=O)Nc1ccc(S(N)(=O)=O)cc1,.,.,.,.[11.4 µM],.
O=C(CSc1nnc2c3ccccc3c3ccccc3c2n1)Nc1ccccc1F,.,56µM,/,.,.
O=C(CN1C(=O)C2C3C=CC(C3)C2C1=O)OCC(=O)c1ccc(Cl)cc1 (stereo not drawn),.,.,/,.,.
O=C(O)C1CCCCC1C(=O)NCCCn1ccnc1 (stereo not drawn),.,79µM,?,.,.
CC(=O)c1ccc(-n2c(-c3cc(-c4ccco4)[nH]n3)n[nH]c2=S)cc1,.,?,?,?,50.1µM
COc1ccc(N2CCN(S(=O)(=O)c3ccc4c(c3)CCCC4)CC2)c([N+](=O)[O-])c1,?,?,17.8µM,?,.
Cc1cccc(C(=O)OCC(=O)c2ccc(CC(=O)N3CCOCC3)s2)c1C,.,50µM,.[2.33 µM],?,/
CCCCCCCCc1nnc(NC(=O)c2ccco2)s1,.,?,.,.,.
CNCc1ccccc1Sc1cc(O)ccc1O,10µM,35µM,1µM,18µM,22µM
CCCn1c(=N)n(CC(=O)c2ccc([N+](=O)[O-])cc2)c2ccccc21,.,35µM,40µM,.,?
COC(Cn1c(-c2cccc(S(=O)(=O)N(C)C)c2)n[nH]c1=S)OC,.,/,10µM,7.94µM,.
C/C(=N/NC(=O)C(=O)N/N=C(/C)c1ccccc1)c1ccccc1,/,.,.,/,.
CCN=C1NN=C(c2ccc(C)cc2)CS1,.,.,32µM,.,?
CC(C)C1=CC2=CCC3C(C)(C(=O)O)CCCC3(C)C2CC1 (stereo not drawn) (tested in a mixture with another compound),/,.,70.8µM,/,.
NC(=O)Nc1ccc(Nc2ccccc2)cc1,.,?,56µM,.,.
CC(C)NS(=O)(=O)c1ccc(OCC(=O)Nc2ccc3c(c2)OCO3)cc1,.,.,.,.,.
CS(=O)(=O)N(CC(=O)Nc1ccc2c(c1)OCCO2)Cc1ccc(Cl)cc1,.,.,?,.,.
COc1ccc(S(=O)(=O)Nc2cccc3c2O[C@H](CN(C)C(=O)NC2CCCCC2)[C@@H](C)CN([C@H](C)CO)C3=O)cc1,.,/,/,.,/
SMILES,HP1b chromo inh,BAZ2B block,G9a block,JMJD2A Tudor inh,Sfp inh
CCCCOC(=O)c1cc(-c2ccc(/C=N/n3cnnc3)o2)ccc1Cl,.,/,/,56.2µM,/
O=C(COc1ccc(S(=O)(=O)NC2CCCCC2)cc1)NCCC1=CCCCC1,.,.,.,.,.
O=C(CSc1nnc(-c2ccccn2)n1Cc1ccco1)c1ccc(-c2ccccc2)cc1,.,.,44.7µM,.,.
CC(=O)c1cccc(NC(=O)NCCc2c[nH]c3ccccc23)c1,.,.,/,.,?
C=CCc1cc(Cl)ccc1OCCN1CC(C)OC(C)C1 (stereo not drawn),?,?,4.5µM,2.2µM,.
CC(C(=O)NCC1CCCO1)N(C(=O)c1snc(C(N)=O)c1N)c1cccc(F)c1 (stereo not drawn),.,.,.,.,.
Cc1cc(C(=S)N2CCOCC2)c(C)n1-c1ccc(F)cc1,.,45µM,/,.,?
Oc1[nH]c2ccccc2c1C1=NCCCC1,.,50µM,?,?,.
CCCc1nc2sc3ccccc3c(=O)c2c(=O)n1Cc1ccc(OC)cc1,.,.,/,.,?
O=C(CSc1nnc2c(n1)[nH]c1ccc(F)cc12)Nc1ccccc1F,.,.,.,.,.
